# Bioassay records: PubChem BioAssay, National Center for Advancing Translational Sciences (NCATS)
# An excerpt weighted towards active compounds, which were near 6.6% of everything screened.
# KB-V1 MDR tox = KB-V1 MDR subline cytotoxicity; KB-V1 MDR cells viability, CellTiter-Glo, 72 h; Potency, µM (doses to about 46.1 µM), most hits filed as cytotoxic; 400,000 tested, 3.4% active; AID 1347076; further: on the % scale 0 is the no-effect control and ±100 the full control effect; nearly all actives have a fitted effect of over 60% in size
#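 KB-V1 MDR subline cells in DMEM (phenol-red free, 10% FBS) exposed to compounds in qHTS concentration series for 72 h at 37 degrees C. Viability read by CellTiter-Glo luminescence; concentration-effect curves fitted after normalization and correction.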
# SW480 rerep = induces DNA re-replication in SW480 colon adenocarcinoma cells | 340,000 tested, 1.8% active | SW480 DNA re-replication, Hoechst DNA content imaging, 48 h | Potency, µM (series often up to 46.1 µM), for inactives: at the top dose re-replication activation, hits mostly activators; further: % of control where 0% means no effect; nearly all actives have a fitted effect of over 55% in size
#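 Readout is total intensity of Hoechst-stained nuclei, excited at 405 nm and collected at 500-530 nm. Compound treatment lasted 48 hr at 37 C in 5% CO2 before staining.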
# KB-3-1 cytotox = KB-3-1 parental cell cytotoxicity. KB-3-1 viability, CellTiter-Glo ATP luminescence, 72 h. Potency, µM (highest dose often 46.1 µM), hits mostly cytotoxic. 400,000 tested, 1.4% active; further: on the % scale 0 is the no-effect control and ±100 the full control effect; nearly all actives have a fitted effect of over 60% in size
#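 Here the drug-naive KB-3-1 line serves as comparator for MDR sub-line selectivity; cells received compound titrations, 72 h at 37 °C, then CellTiter-Glo readout.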
# TSG101-PTAP inh = blocks PTAP/TSG101 interaction to inhibit HIV-1 budding; Potency, µM (series often up to 115 µM), without a hit: at the highest dose activity change, negative = inhibition, most hits filed as inhibitors; Fluorescence polarization, FITC-PTAP peptide / Tsg101 binding; 340,000 tested, under 10 active; active means well fitted inhibition curve with a large enough effect in the main read-out, with a control signal flat, not every such curve was filed as active; inconclusive means small, poorly fitted or top-dose-only effect, or effect the other way, or a change in a side signal; inactive means no such curve, though single readings can be large or run the other way; further: % of control where 0% means no effect
# Target sequence (Q99816 whole entry, looked up): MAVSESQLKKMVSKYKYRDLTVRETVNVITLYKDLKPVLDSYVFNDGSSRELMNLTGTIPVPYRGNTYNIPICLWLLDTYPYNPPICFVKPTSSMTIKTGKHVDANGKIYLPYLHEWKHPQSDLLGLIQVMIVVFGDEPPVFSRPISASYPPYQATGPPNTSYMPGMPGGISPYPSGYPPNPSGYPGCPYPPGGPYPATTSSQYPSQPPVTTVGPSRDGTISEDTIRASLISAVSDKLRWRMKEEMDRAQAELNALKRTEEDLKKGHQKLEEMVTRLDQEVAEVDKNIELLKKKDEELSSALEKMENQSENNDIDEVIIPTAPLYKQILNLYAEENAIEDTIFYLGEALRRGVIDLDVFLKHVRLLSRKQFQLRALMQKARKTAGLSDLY
#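 Compounds were pin-transferred onto Tsg101 binding domain (10 uM final) in HEPES pH 7.5 buffer, then FITC-PTAP peptide was added at 50 nM final. After 20 min at RT, polarization reported peptide displacement across a qHTS concentration series.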
# MCF10A rerep = inducers of DNA re-replication in MCF 10A breast cells; 350,000 tested, 2.9% active; MCF 10A DNA re-replication, Hoechst nuclear intensity, 48 h; Potency, µM (series often up to 46.1 µM), for inactives: at the top dose activity, positive = re-replication, usual class: activators; AID 624296; further: % of control where 0% means no effect; nearly all actives have a fitted effect of over 50% in size
# RGS4 inh = human RGS4 inhibition; Potency, µM (top dose mostly 114 µM), inactives show at the highest dose activity change, negative = inhibition, usual class: inhibitors; P49798; AID 504845; 390,000 tested, 0.039% active; Transcreener GDP fluorescence polarization, RGS4-accelerated GTP hydrolysis; further: on the % scale 0 is the no-effect control and ±100 the full control effect; nearly all actives have a fitted effect of over 75% in size
# Target sequence (P49798 whole entry, looked up): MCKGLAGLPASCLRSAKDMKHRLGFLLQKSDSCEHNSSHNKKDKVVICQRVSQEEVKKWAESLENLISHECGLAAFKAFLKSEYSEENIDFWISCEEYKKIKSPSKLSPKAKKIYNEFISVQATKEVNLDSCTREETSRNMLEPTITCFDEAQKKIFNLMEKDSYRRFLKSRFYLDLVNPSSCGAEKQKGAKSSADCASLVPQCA
#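 MLSMR compounds (23 nl, pin-transferred) preincubated 10 min at room temperature with a 500nM (2x) first reagent, then RGS4 at 900nM (2x) plus Transcreener GDP mix added; fluorescence polarization (620/688 nm) read before and after 90 min at 30 °C.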
# * = called active by the depositor; i = inactive; ? = inconclusive; / = no result given; [ ] = another dose, or the depositor's remark. Unless noted, the call rests on the fitted dose curve; in most records, active means well fitted curve in the direction sought with a large enough effect; inconclusive means small, poorly fitted or top-dose-only effect, or another doubt; inactive means no such curve, though single readings can be large; an effect the other way counts as inactive or inconclusive. Potency means the concentration at half of the fitted maximal effect.
SMILES,KB-V1 MDR tox,SW480 rerep,KB-3-1 cytotox,TSG101-PTAP inh,MCF10A rerep,RGS4 inh
CNCC(=O)NC(CCCN=C(N)N)C(=O)NC(C(=O)NC(Cc1ccc(O)cc1)C(=O)NC(C(=O)NC(Cc1cnc[nH]1)C(=O)N1CCCC1C(=O)NC(C)C(=O)O)C(C)C)C(C)C (configuration not stated),/,-8.1%,/,/,-0.9%,/
CCN1C(=O)N/C(=C/c2cc(C)n(Cc3ccccc3)c2C)C1=O,i,?,i,-5.6%,?,5.3%
CCCCCCCCCCCCCCCCCCN(CCCCCCCCCCCCCCCCCC)c1ccc(C=O)cc1,i,/,i,/,/,/
S=C(NC1CC1)N1CCc2ccccc2C1,i,-6.9%,i,-2.8%,-8.8%,1.7%[56.9 µM]
CCCN(CCC)CCCNC(=O)c1cc2c(=O)n(CC)c3ccccc3c2s1,?,?,23.1µM*,-9.4%,?,9.1%
O=C1NC2c3c(I)sc(I)c3C(=O)C2O1 (configuration not stated),i,16.4µM*,?,?,13µM*,-13.9%
COc1cc(C[C@@H](C)[C@@H](C)Cc2ccc(O)c(OC)c2)ccc1O,i,-3.3%,i,-2.2%,?,3.1%
O=C1NC2c3c(Cl)sc(Cl)c3C(=O)C2O1 (configuration not stated),?,?,i,-3.3%,7.31µM*,-25.2%
CCC(=O)N1c2ccccc2CC1C(=O)NCCN1CCN(c2cc(Cl)ccc2C)CC1 (configuration not stated),i,/,i,/,/,-7.4%
CN(C)c1ccc2nc3ccc(=O)cc-3sc2c1,16.4µM*,/,?,/,/,/
Cc1ccc(-n2nc(C)c(C(=O)NCCCN3CCN(c4ccc(F)cc4)CC3)c2-n2cccc2)cc1,16.4µM*,/,14.6µM*,/,/,15.1%
COC(=O)c1ccc(OCC(O)CNC2CCCC2)cc1 (configuration not stated),i,-1.4%,i,-3.1%,-0.2%,5.3%
Clc1ccccc1Cn1nc(-c2ccccc2)nc1-c1ccccc1,14.6µM*,4.0%,i,-0.1%,25.3%,-8.9%
COCCCNC(=O)COc1ccc(Br)cc1Cl,20.6µM*,1.0%,i,-4.0%,1.6%,7.2%
CN(C)c1ccc(CNS(=O)(=O)c2ccc3[nH]c4c(c3c2)CCCCC4)cc1,16.4µM*,/,?,/,/,8.4%
CCOC(=O)CCn1nc(-c2ccc(Cl)cc2)cc1N,?,1.8%,20.6µM*,2.7%,3.7%,17.0%
Cc1cccc2sc(NNC(=O)C3COc4ccccc4O3)nc12 (configuration not stated),i,-10.8%,i,2.8%,2.5%,-14.1%
Cc1c(O)ccc(C(=O)CN2CCN(Cc3ccc4c(c3)OCO4)CC2)c1O,23.1µM*,-59.6%,i,-1.2%,3.2%,4.5%
CC(C)OC(=O)C(NC(=O)c1ccccc1)=C1CCCCC1,20.6µM*,-1.4%,i,-4.9%,13.4%,-16.3%
CCCC(NCC(O)COc1ccc(-c2ccccc2)cc1)c1ccccc1 (configuration not stated),?,5.17µM*,?,-1.3%,4.11µM*,14.1%
Cn1cc(/C=C/c2ccnc3ccccc23)c2ccccc21,i,/,?,/,/,/
COc1ccc(/C=N/NC(=O)CCn2cnc(-c3ccccc3)c2-c2ccccc2)cc1,i,3.26µM*,5.17µM*,-10.8%,1.64µM*,5.2%[11.4 µM]
Cc1c(O)ccc(/C=N/Nc2ncccc2[N+](=O)[O-])c1O,?,-1.0%,?,-4.2%,-6.7%,23.7%
COc1ccc(C(=O)Oc2ccc(F)cc2C(=O)/C=C/c2ccc(OC)c(OC)c2)cc1,?,?,i,0.3%,-0.2%,-42.9%
COc1ccc(Cn2c(CCC(=O)NCc3ccco3)nc3cccnc32)cc1,20.6µM*,-2.7%,i,-3.8%,-2.2%,-21.4%
SMILES,KB-V1 MDR tox,SW480 rerep,KB-3-1 cytotox,TSG101-PTAP inh,MCF10A rerep,RGS4 inh
Cc1ccc(NC(=S)N(C)Cc2cn(C)c3ccccc23)cc1,20.6µM*,-1.5%,i,-3.3%,?,-42.2%
CCCN1CCN(c2cccc(Nc3nn4c(=O)c5ccccc5nc4s3)c2)CC1,i,/,?,/,/,/
Cc1ccsc1C(=O)OCC(=O)NCCNC(=O)COC(=O)c1sccc1C,i,-2.9%,i,-1.5%,2.0%,-19.8%
CCN1CCN(Cc2c(O)ccc3c(C)c(-c4ccc(OC)cc4)c(=O)oc23)CC1,i,/,i,/,/,14.4%
CCN(CC)C(=O)Oc1ccc2c(=O)c(-c3ccccc3)coc2c1,20.6µM*,6.3%,i,/,-15.4%,-11.4%
O=C(O)c1ccc(N/N=C/c2cc3ccccc3nc2Cl)cc1,i,?,i,-8.5%,8.2µM*,1.0%
O=C1c2cccc3cc([N+](=O)[O-])cc(c23)C(=O)N1CCN1CCCC1,?,?,?,-19.1%,?,-30.7%
O=C(NC1CC1)C1CCCN1S(=O)(=O)c1ccc2ccccc2c1 (configuration not stated),?,?,16.4µM*,-3.9%,6.0%,2.7%
Cc1ccc(OCC(=O)Nc2ccc3nn(-c4ccc(C)cc4)nc3c2)cc1,i,/,i,/,/,5.2%
CN(C)c1ccc(CNC(=O)c2cccn2-c2nnc(N3CCCCC3)s2)cc1,i,/,i,/,/,22.2%
COc1ccccc1NCC(O)Cn1c2ccccc2c2ccccc21 (configuration not stated),i,?,i,-1.3%,?,-13.1%
CCN1CCN(c2oc(/C=C/c3ccc(OC)c(OC)c3)nc2C#N)CC1,/,/,/,/,/,13.7%
O=C(CSc1nc2ccccc2[nH]1)Nc1ccc2c(c1)OCCO2,i,-9.6%,i,-3.5%,3.8%,-6.6%
COc1ccc(OC)c(-c2nnc3n2N=C(c2ccc(OC)c(OC)c2)CS3)c1,?,?,?,2.6%,?,-14.9%
COC(=O)c1ccc(/C=C/c2c(-c3ccsc3)sc3ccccc23)cc1,i,4.11µM*,?,-0.2%,16.4µM*,-10.0%
CN1CCN(c2nc3c(c(=O)[nH]c(=O)n3C)n2CCCSc2nnnn2-c2ccccc2)CC1,i,5.0%,i,0.4%,1.3%,-26.3%
N#Cc1ncc(-c2ccc3c(c2)OCCOCCOCCOCCO3)nc1C#N,i,?,?,-3.5%,18.4µM*,5.7%
O=C(N/N=C/c1ccc(-c2ccccc2Cl)o1)c1ccccc1,?,?,?,-0.4%,29.1µM*,2.3%
